Records with an inconclusive call do not appear. Where a call stands in place of a potency, no number is given. The source made the active and inactive calls. The call rests on the fitted dose curve; in most records, active means well fitted inhibition curve with a large enough effect; inconclusive means small, poorly fitted or top-dose-only effect; inactive means no such curve, though single readings can be large or run the other way.
molecular target: N-terminal Xaa-Pro-Lys N-methyltransferase 1 (Homo sapiens) (UniProt Q9BV86); experiment: qHTS Assay for Inhibitors of N-terminal methyltransferase 1 (NTMT1): MTaseGlo Confirmatory Screen, Round 2; conditions: NTMT1 enzyme, MTase-Glo SAH luminescence; series mostly up to 57.4 µM
Excerpt: Assay Submitter (PI): Rong Huang Ph.D, Purdue University, West Lafayette, IN 47907
The N-terminal methytransferase 1 is the first methyltransferase that methylates protein alpha-N-amines and plays an important role in regulating cell mitosis, chromatin interactions and DNA repair. It is observed to be over-expressed in various cancer patient tissues like malignant melanoma and colorectal cancer tissues. Knockdown of NTMT1 in cancer cells causes cell mitotic defects and enhances sensitivity to DNA damaging chemotherapeutics. […] These critical cellular processes in which NTMT1 is implicated, coupled with emerging links to cellular dysfunction, strengthen the inference that NTMT1 is a compelling novel anticancer target. Progress have been made in understanding the molecular properties of NTMT1 and the biological consequences of protein alpha-N-terminal methylation, but there are no specific small molecule probes available for NTMT1 to fully characterize its MTase activity. To address this unmet need, a panel of assay is created and established to enable quantitative high-throughput screening (qHTS) for novel, potent, and selective small molecule NTMT1 inhibitors. Two orthogonal qHTS that use different reagents (ThioGlo vs. MTaseGlo) are developed for primary robotic screening against the NCATS chemical library of more than 400,000 small molecules. Identified inhibitors are reacquired, validated, and further characterized.
MTaseGlo Assay is a luminescence screen that measure the activity of methyltransferases based on the reaction product S-adenosyl homocysteine (SAH). The substrate SAM is converted to SAH upon enzyme activation. MTase-Glo reagent and detection solution convert SAH to ATP and measure the light from the luciferase reaction.
Early Translation Branch (ETB)
National Center for Advancing Translational Sciences (NCATS)
National Institute of Health (NIH)
NTMT1 enzyme, substrate SPKRIA, control peptide RCC1-6 is provided by the Huang laboratory.
In brief, 3 µL of enzyme mixture (final concentrations of 125 nM and 100 µM for NTMT1 and SAM, respectively) into all wells of a 1,536-well solid-bottom white plate (Greiner Bio One, Monroe, NC). 23 nL of DMSO or Ac-RCC1-10 (final concentration range 234 nM to 143 microM) was transferred via Wako Pin-tool (Wako Automation, Richmond, VA) and incubated (RT) for ~15 minutes. Next, 1 µL of substrate (final concentration 1 µM) or buffer was dispensed, and the reaction proceeded for 30 minutes (RT, protected from light) followed by a 1 microL addition of [5X] MTase-Glo Reagent(R). Samples were incubated (RT, protected from light) for 30 minutes to allow for SAH to be converted to ADP, followed by a 5 microL addition of [1X] MTase-Glo Detection Solution(R) to allow for ADP to be converted to ATP, which was then detected with a luciferase reaction. Samples were centrifuged for 15 seconds at 1,000 RPM's, followed by a RT incubation for 30 minutes. Plates were then read using Luminescence optics on a ViewLux detector. Data were normalized to no-enzyme (0% activity) and no-inhibitor (DMSO; 100%) controls, and the resulting percent inhibition data were fitted to a 4-parameter Hill equation using Graphpad Prism.
Potency means the concentration at half of the fitted maximal effect.

Chain of N-terminal Xaa-Pro-Lys N-methyltransferase 1 (Homo sapiens) (Q9BV86 whole entry, looked up): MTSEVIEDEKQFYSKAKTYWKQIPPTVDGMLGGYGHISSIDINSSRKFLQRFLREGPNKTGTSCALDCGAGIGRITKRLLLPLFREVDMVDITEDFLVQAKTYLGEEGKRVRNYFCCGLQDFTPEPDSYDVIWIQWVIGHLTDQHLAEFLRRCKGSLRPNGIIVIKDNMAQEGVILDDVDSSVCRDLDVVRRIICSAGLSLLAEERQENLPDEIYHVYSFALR

Row | Compound | Potency
1 | O=C1CC[C@@]2(O)C3Cc4ccc(O)c5c4C2(CCN3CC2CC2)[C@H]1O5 (stereo partly drawn) | inactive
2 | CC(N)Cc1c[nH]c2ccc(O)cc12 (stereo not drawn) | inactive
3 | c1ccc(CCCN2CCN(CCOC(c3ccccc3)c3ccccc3)CC2)cc1 | inactive
4 | O=S1(=O)N(CCN2CC=C(c3c[nH]c4cc(F)ccc34)CC2)c2cccc3c2N1CCC3 | inactive
5 | CNCCc1c[nH]c2ccc(O)cc12 | inactive
6 | NC(=O)CI | 8.91 µM (active)
7 | CC(=O)c1c(O)c(C)c(O)c(Cc2c(O)c3c(c(C(=O)/C=C/c4ccccc4)c2O)OC(C)(C)C=C3)c1O | inactive
8 | O=[N+]([O-])c1ccc2nc(N3CCNCC3)ccc2c1 | inactive
9 | O=[N+]([O-])c1cc(O)c(O)c([N+](=O)[O-])c1 | inactive
10 | COC[C@H]1OC(=O)c2coc3c2[C@@]1(C)C1=C(C3=O)C2CCC(=O)[C@@]2(C)C[C@H]1OC(C)=O (stereo partly drawn) | inactive
11 | N#CC(C#N)=Cc1ccc(O)c(O)c1 | inactive
12 | NCC(O)c1cc(O)c(O)cc1F (stereo not drawn) | inactive
13 | COc1ccc2c(c[n+](C)c3c4cc5c(cc4ccc23)OCO5)c1OC | inactive
14 | CN(N=O)c1cc(O)ccc1O | inactive
15 | CC(C)=CCOc1c2occc2cc2ccc(=O)oc12 | inactive
16 | CCn1cnc2c(Nc3cccc(Cl)c3)nc(N[C@@H]3CCCC[C@@H]3N)nc21 | 11.2 µM (active)
17 | CCCN(CCC)[C@H]1CCc2c(F)ccc(O)c2C1 | inactive
18 | NC(Cc1cc(O)c(O)cc1O)C(=O)O (stereo not drawn) | 15.8 µM (active)
19 | N#C/C(=C/c1ccc(O)c(O)c1)C(N)=S | inactive
20 | CC(N)[C@H](O)c1ccc(O)c(O)c1 (stereo partly drawn) | inactive
21 | Clc1ccc(N2CC3CCC(C2)N3)nn1 | inactive
22 | O=[N+]([O-])/C=C/c1ccc2c(c1)OCO2 | inactive
23 | NC(N)=Nc1ccc2[nH]c3c(c2c1)C[C@@]1(O)[C@H]2Cc4ccc(O)c5c4[C@@]1(CCN2CC1CC1)[C@H]3O5 | 25.1 µM (active)

Source: PubChem BioAssay AID1347147 (National Center for Advancing Translational Sciences (NCATS), 2019)
